From PubChem BioAssay AID1347051 (National Center for Advancing Translational Sciences (NCATS), 2019)
Screen size: about 1,400 compounds; about 980 (70%) were called active. Roughly 16% stayed inconclusive and do not appear here. The call rests on the fitted dose curve. So high a share suggests a set chosen from earlier hits. These entries were drawn from the full list.

Assay: Natriuretic polypeptide receptor (hNpr1) antagonism - Counterscreen GloSensor control cell line; further: nearly all actives have a fitted effect of over 70% in size
Details: HEK293 GloSensor cGMP, SNP-stimulated, luminescence; series mostly up to 57.6 µM; activity change, negative = inhibition: at the top concentration
Protocol: cGMP production was measured using a circular permutated firefly luciferase (FLuc) enzyme functionally linked to the cGMP binding domain of human phosphodiesterase 5 (GloSensor technology pGS-40F, (Fan, F. et al. 2008). The cGMP-sensor was expressed in human embryonic kidney 293 (HEK-293) cells and FLuc activity was measured after stimulation with the NO-donor sodium nitroprusside (SNP). SNP activates the endogenously expressed soluble guanylyl cyclase (GC) producing cGMP which then binds to the GloSensor resulting in FLuc activation, the enzymatic activity of which can be measured as bioluminescence with addition of luciferin substrate. F. Fan, B. F. Binkowski, B. L. Butler, P. F. Stecha, M. K. Lewis, K. V. Wood, Novel genetically encoded biosensors using firefly luciferase. ACS Chem Biol 3, 346-351 (2008).
PROTOCOL TABLE (as described by Inglese J, Shamu CE and Guy RK. 2007) SEQUENCE No. (e.g., 1, 2, 3, etc.); PARAMETER (e.g., Cells, Incubation, Reagent, etc.); VALUE and DESCRIPTION. 1. Cells. Seed 1500 HEK293 cGMP-sensor cells per well in 4uL into Greiner 1536-well white/solid bottom high base, TC plates. 2. Incubation. Incubate plated cells at 37C in 5% CO2, 95% RH overnight. 3. Reagent. Add 1uL per well GloSensor reagent from Promega (2% final concentration) or CO2 independent media vehicle control to respective columns of Greiner 1536-well plates. 4. Incubation. Incubate plated cells at room temperature for 2 h, protect from light. 5. Compounds. Library compounds and DMSO vehicle control added at 23nL per well, transferred by Pin Tool. 6. Incubation. Incubate plated cells for 30 min. at room temperature, protect from light. 7. Detector. GloSensor baseline pre-read luminescence measured using CCD-based camera (Viewlux). 8. Compound. Add 1uL of sodium nitroprusside (SNP) to 50 uM final concentration to stimulate soluble guanylyl cyclase (GC) or CO2 independent media as vehicle control. 9. Incubation. Incubate treated cells at room temperature for 20 min., protect from light. 10. Detector. GloSensor post-SNP luminescence measured using CCD-based camera (Viewlux). NOTES (numbers refer to Sequence numbers above; values are from representative experiments) 1. HEK293 cells expressing GIP/pGS-40F were grown to 85-95% confluence (48-72 h) in T175 culture flasks (CO2 independent media supplemented with 10% FBS, 1% Pen/Strep antibiotics, and 1 ug/mL puromycin). Trypsinize and harvest cells from T175 culture flasks and filter through 40 um cell strainer. Cells counted with Invitrogen Countess (30,000,000 - 50,000,000 cells/flask). Cells diluted to a final concentration of 375 cells/uL in CO2 independent media and a Millipore multidrop used to dispense 1500 cells per well (4uL/well) into 13 1536-well Greiner White/Solid bottom, high base tissue-culture treated (TC) plates and one Aurora 1536-well Black/Clear bottom, low base, TC plate (for visual inspection of cell health throughout the duration of the assay). 2. Cells incubated for 24 h. at 37C in 95% RH incubator with metal lid having gas-exchange holes. 3. Prepare GloSensor Reagent (Promega): Reconstitute GloSensor luciferase substrate by adding 8.2mL Hepes buffer to 250mg substrate, mix well, protect from light and stored at -80C. Prepare a fresh 12% GloSensor solution in CO2 independent supplemented plating media (see above). Mix well and store at ambient temperature, protected from light. 1uL 12% GloSensor Luciferase Reagent added (2% final concentration) to respective columns of 13 x 1536-well Greiner plate with BioRaptr, 1uL CO2 independent plating media added to respective columns as vehicle control with BioRaptr. 4. Cells incubated for 2 h. at ambient temperature, protected from light with metal lid having gas-exchange holes. 5. 23nL of library compounds or DMSO vehicle control transferred to 13 Greiner white/solid bottom high base, TC plates in 11 interplate 1:3 titrations (see Yasgar, A. et al. 2008) with Pintool. 6. […]
On the % scale 0 is the no-effect control and ±100 the full control effect; potency means the concentration at half of the fitted maximal effect.

Structure (SMILES) | Potency | activity change, negative = inhibition
CCC(CC)c1cc([C@H]2CN3CC[C@H]2C[C@@H]3CNS(=O)(=O)Cc2ccccc2)nc(-c2ccncc2)n1 | – | 2.91% (inactive)
CCC(CC)c1cc([C@H]2CN3CC[C@H]2C[C@@H]3CNS(=O)(=O)c2ccccc2C#N)nc(-c2ccncc2)n1 | – | -6.91% (inactive)
COc1cc2c(cc1Oc1cccc(N(C)C)c1)NC(=O)C21CCN(Cc2ccccn2)CC1 | 19.3 µM (active) | –
COc1cc2c(cc1OCc1ccncc1)NC(=O)C21CCN(c2ncc(F)cn2)CC1 | 44.4 µM (active) | –
COc1cc2c(cc1Oc1cccc(N(C)C)c1)NC(=O)C21CCN(CCC(C)C)CC1 | 31.4 µM (active) | –
CCC(CC)c1cc([C@H]2CN3CC[C@H]2C[C@@H]3CNC(=O)NCc2ccccc2)nc(-c2ccncc2)n1 | – | -5.58% (inactive)
COc1cc2c(cc1Oc1cccc(N(C)C)c1)NC(=O)C21CCN(c2cnccn2)CC1 | 21.7 µM (active) | –
